Reference: the supplement of paper PMC6411743
± gives the standard deviation of the averaged measurements. Of roughly 6,500 targets only a part is listed; those with the largest changes were picked by preference.

Compound: Nc1ncnc2c1ncn2[C@@H]1O[C@H](COP(=O)(O)OP(=O)(O)OP(=O)(O)O)[C@@H](O)[C@H]1O [adenosine triphosphate]
Assay: NP40-soluble protein abundance relative to vehicle (solubility fold change) (ratio); higher = more soluble protein in presence of ATP
Procedure, shortened: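 In three independent experiments, Jurkat crude lysate made by Dounce homogenisation was treated for 10 min at room temperature and then 3 min at 37 °C with eight concentrations ranging from 0.1 to 10 mM. It was then solubilised with 0.8% NP40 plus benzonase for 60 min at 4 °C and ultracentrifuged. The supernatant was TMT-labelled for LC-MS/MS, and each value is the fold change against the detergent-processed vehicle for the same replicate, using vsn-normalised intensities.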

UniProt Q9Y3Q3, sequence (Q9Y3Q3 whole entry): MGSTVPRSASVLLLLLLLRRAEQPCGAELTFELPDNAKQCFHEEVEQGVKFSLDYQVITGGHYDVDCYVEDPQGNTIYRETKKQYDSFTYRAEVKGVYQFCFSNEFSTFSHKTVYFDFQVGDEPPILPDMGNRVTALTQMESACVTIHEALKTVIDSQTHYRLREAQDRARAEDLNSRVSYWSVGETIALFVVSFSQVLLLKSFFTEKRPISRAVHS
UniProt Q9Y2X3, sequence (Q9Y2X3 whole entry): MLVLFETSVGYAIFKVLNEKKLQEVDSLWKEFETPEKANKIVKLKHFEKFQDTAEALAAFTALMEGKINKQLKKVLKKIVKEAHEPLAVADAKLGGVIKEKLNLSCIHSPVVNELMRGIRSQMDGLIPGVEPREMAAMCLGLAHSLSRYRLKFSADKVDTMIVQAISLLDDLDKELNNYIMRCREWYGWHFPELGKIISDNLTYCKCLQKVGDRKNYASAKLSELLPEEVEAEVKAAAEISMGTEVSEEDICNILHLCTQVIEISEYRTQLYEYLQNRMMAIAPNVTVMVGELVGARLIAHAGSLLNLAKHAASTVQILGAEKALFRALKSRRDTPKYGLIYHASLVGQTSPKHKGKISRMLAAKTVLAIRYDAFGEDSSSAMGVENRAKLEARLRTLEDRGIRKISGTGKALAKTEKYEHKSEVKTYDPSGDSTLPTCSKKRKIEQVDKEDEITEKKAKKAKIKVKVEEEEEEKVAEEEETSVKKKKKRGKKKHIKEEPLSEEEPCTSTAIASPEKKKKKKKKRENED
UniProt Q9Y2H0, sequence (Q9Y2H0 whole entry): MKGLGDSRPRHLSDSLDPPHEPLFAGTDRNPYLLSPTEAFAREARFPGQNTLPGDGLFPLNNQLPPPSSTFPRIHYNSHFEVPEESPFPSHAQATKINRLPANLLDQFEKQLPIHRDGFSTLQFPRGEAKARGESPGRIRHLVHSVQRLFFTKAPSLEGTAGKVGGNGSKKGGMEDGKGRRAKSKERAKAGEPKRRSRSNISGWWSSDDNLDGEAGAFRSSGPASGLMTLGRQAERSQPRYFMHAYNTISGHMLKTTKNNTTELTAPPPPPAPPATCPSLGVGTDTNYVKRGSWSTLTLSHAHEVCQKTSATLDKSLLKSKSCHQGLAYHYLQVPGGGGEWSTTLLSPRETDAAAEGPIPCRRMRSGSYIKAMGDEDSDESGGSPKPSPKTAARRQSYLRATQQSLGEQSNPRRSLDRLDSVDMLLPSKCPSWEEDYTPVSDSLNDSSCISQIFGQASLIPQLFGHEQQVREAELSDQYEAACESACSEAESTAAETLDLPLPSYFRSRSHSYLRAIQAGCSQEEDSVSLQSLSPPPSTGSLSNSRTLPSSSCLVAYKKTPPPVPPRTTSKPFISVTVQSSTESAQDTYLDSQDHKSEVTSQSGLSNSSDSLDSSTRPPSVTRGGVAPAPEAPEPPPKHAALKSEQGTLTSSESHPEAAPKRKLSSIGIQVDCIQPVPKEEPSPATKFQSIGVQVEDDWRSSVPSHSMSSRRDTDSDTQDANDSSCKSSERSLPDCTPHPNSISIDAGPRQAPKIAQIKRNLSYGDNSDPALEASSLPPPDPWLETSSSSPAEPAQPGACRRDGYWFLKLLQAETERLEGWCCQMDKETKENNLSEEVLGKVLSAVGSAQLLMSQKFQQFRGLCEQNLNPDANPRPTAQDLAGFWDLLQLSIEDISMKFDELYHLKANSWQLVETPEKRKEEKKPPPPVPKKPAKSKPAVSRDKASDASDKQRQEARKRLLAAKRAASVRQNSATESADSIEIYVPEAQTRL
UniProt Q9UHB6, sequence (Q9UHB6 whole entry, one chain of several): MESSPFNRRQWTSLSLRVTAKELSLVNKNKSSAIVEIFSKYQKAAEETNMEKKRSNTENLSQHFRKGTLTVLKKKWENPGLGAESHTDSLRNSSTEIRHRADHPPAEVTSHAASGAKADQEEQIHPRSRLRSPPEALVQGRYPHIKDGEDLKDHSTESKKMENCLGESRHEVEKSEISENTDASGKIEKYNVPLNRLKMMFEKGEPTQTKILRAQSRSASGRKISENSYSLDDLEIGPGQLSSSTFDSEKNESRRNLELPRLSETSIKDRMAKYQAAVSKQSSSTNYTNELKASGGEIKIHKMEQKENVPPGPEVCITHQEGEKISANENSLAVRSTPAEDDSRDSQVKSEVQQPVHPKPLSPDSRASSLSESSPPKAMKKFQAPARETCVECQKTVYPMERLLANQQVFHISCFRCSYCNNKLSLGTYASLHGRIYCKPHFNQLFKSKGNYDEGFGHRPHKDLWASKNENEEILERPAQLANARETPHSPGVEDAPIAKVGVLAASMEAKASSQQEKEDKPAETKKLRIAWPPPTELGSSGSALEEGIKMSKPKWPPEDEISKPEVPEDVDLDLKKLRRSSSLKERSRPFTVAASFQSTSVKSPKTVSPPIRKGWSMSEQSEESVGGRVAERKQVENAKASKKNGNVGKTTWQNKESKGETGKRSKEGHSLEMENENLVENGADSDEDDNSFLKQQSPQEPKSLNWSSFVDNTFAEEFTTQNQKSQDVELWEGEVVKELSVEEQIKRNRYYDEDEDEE
UniProt Q9Y303, sequence (Q9Y303 whole entry): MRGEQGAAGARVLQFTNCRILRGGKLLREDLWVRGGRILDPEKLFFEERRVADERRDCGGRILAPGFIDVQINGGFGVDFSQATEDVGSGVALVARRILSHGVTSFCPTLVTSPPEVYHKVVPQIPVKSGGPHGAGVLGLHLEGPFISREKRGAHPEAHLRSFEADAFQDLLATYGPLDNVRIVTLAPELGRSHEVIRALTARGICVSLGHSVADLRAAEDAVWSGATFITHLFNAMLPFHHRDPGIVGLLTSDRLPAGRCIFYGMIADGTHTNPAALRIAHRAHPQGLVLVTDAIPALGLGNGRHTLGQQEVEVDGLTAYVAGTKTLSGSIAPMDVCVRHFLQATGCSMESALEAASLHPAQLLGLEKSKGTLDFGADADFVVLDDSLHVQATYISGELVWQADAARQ
UniProt Q9UIQ6, sequence (Q9UIQ6 whole entry): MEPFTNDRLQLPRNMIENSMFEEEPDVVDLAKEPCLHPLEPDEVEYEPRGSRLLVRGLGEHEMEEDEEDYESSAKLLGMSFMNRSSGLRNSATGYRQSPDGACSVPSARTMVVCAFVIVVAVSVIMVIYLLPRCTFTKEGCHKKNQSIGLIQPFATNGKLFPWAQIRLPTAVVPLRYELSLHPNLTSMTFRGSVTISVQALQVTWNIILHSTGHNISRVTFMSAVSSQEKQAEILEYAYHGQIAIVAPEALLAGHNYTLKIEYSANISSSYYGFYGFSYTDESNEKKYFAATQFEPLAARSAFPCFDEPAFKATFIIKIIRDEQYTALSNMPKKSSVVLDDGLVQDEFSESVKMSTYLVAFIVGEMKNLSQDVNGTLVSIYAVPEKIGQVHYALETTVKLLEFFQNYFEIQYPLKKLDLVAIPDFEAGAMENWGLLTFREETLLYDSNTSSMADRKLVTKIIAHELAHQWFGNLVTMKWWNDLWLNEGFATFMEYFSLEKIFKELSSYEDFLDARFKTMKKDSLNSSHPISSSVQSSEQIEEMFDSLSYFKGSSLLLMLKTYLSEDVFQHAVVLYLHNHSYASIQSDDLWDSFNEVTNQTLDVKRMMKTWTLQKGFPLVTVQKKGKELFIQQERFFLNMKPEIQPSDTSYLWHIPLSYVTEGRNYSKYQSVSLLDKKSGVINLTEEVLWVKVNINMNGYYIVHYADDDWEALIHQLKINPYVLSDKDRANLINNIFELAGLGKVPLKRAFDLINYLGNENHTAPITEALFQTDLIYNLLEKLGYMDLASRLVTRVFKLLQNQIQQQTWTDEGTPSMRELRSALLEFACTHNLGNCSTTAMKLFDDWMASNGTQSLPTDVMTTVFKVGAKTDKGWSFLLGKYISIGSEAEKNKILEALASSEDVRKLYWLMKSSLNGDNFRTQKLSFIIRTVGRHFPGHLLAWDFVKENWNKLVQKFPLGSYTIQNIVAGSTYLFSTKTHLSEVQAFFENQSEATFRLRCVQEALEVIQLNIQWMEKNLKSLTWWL
UniProt Q9UPN7, sequence (Q9UPN7 whole entry): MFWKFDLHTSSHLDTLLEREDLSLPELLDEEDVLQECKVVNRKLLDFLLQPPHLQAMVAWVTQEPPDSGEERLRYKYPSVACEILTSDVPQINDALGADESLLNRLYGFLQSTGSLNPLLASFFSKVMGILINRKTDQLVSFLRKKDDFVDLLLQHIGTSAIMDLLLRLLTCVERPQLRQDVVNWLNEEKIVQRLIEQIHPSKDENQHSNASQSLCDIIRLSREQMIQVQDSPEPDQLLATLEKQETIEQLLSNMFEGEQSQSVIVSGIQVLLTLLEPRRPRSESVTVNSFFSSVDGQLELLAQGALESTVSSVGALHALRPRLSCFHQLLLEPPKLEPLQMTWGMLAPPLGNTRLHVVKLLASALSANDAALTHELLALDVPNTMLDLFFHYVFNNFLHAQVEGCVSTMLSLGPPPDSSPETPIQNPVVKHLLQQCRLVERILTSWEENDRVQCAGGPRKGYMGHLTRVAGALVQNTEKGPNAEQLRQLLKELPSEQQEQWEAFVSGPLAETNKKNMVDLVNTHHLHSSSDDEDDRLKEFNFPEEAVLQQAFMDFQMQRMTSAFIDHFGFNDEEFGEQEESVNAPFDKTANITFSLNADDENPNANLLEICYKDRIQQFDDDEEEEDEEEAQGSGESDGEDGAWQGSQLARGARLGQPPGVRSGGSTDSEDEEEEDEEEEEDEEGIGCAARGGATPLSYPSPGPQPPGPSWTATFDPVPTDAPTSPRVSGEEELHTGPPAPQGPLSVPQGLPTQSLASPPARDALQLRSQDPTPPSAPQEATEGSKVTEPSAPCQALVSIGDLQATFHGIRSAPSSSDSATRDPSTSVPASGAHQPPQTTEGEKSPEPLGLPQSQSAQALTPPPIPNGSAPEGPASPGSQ

Target	NP40-soluble protein abundance (concentration: 1mM)	NP40-soluble protein abundance (concentration: 2mM)	NP40-soluble protein abundance (concentration: 4mM)	NP40-soluble protein abundance (concentration: 6mM)	NP40-soluble protein abundance (concentration: 8mM)	NP40-soluble protein abundance (concentration: 10mM)
LNPEP (UniProt Q9UIQ6)	0.914 ± 0.015	0.937 ± 0.021	0.909 ± 0.022	0.918 ± 0.035	0.882 ± 0.045	0.872 ± 0.038
WDR3 (UniProt Q9UNX4)	1.28 ± 0.11	1.46 ± 0.1	1.82 ± 0.17	1.97 ± 0.2	2.23 ± 0.2	2.34 ± 0.13
UniProt Q9ULE6	1.08 ± 0.084	1.03 ± 0.12	1.06 ± 0.092	0.991 ± 0.1	1.05 ± 0.045	1.02 ± 0.048
UniProt Q9Y2H0|Q9Y2H0-3|Q9Y2H0-1	0.921 ± 0.038	0.899 ± 0.068	0.922 ± 0.045	0.944 ± 0.025	0.861 ± 0.093	0.85 ± 0.052
UniProt Q9UHB6|F8VQE1|Q9UHB6-2	1.05 ± 0.14	1.16 ± 0.14	1.35 ± 0.16	1.56 ± 0.21	1.62 ± 0.12	1.86 ± 0.18
UniProt Q9ULV4|Q9ULV4-2|Q9ULV4-3	1.08 ± 0.086	1.16 ± 0.1	1.24 ± 0.11	1.4 ± 0.12	1.43 ± 0.13	1.52 ± 0.16
TEX264 (UniProt Q9Y6I9)	0.918 ± 0.028	0.919 ± 0.024	0.91 ± 0.041	0.916 ± 0.061	0.867 ± 0.058	0.886 ± 0.029
POFUT2 (UniProt Q9Y2G5)	1 ± 0.037	1.04 ± 0.019	1.01 ± 0.012	1.02 ± 0.04	0.955 ± 0.029	0.975 ± 0.017
NOP58 (UniProt Q9Y2X3)	1.08 ± 0.062	1.1 ± 0.054	1.2 ± 0.054	1.35 ± 0.079	1.51 ± 0.042	1.71 ± 0.13
UniProt Q9Y303|Q9Y303-2|Q9Y303-3	0.995 ± 0.056	1.03 ± 0.069	1.03 ± 0.083	0.973 ± 0.12	1.02 ± 0.086	0.995 ± 0.063
UniProt Q9UPN7	0.945 ± 0.014	0.941 ± 0.046	0.941 ± 0.029	0.917 ± 0.041	0.924 ± 0.018	0.93 ± 0.037
LUC7L2 (UniProt Q9Y383)	1.84 ± 0.14	1.95 ± 0.034	2.05 ± 0.038	2.21 ± 0.066	2.12 ± 0.087	2.11 ± 0.095
UniProt Q9UL54-2	1.29 ± 0.17	1.54 ± 0.35	1.57 ± 0.33	1.67 ± 0.33	1.63 ± 0.24	1.69 ± 0.4
UniProt Q9Y6X3	0.977 ± 0.053	1.06 ± 0.086	1.15 ± 0.25	1.09 ± 0.26	0.98 ± 0.057	1.11 ± 0.22
TMED3 (UniProt Q9Y3Q3)	1.08 ± 0.12	1.07 ± 0.12	1.06 ± 0.086	1.04 ± 0.13	1.06 ± 0.057	1.04 ± 0.088
UniProt Q9UP95|Q9UP95-5|Q9UP95-6	0.956 ± 0.1	0.979 ± 0.12	0.964 ± 0.11	1.03 ± 0.058	0.909 ± 0.099	0.989 ± 0.035
UniProt Q9UKI8|Q9UKI8-5	0.986 ± 0.039	0.998 ± 0.025	1 ± 0.059	0.993 ± 0.041	0.953 ± 0.021	0.977 ± 0.054
UniProt Q9Y5P4|Q9Y5P4-2|Q9Y5P4-3	0.9555 ± 0.0053	0.974 ± 0.025	0.948 ± 0.011	0.949 ± 0.024	0.93 ± 0.011	0.954 ± 0.026
